A short description of assay [1]: NCI Yeast Anticancer Drug Screen. Data for the rad50 strain (AID 155).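 Note: 0% = growth of vehicle-only cultures of the same strain.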 Conditions: S. cerevisiae rad50 strain growth inhibition; at 50.0 µM; hits give high values. In a few lines:
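Readout: growth inhibition relative to vehicle-treated cultures. Compound exposure was carried out in a genetically defined yeast strain deficient in DNA damage repair.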

Assay [2] in a line: NCI Yeast Anticancer Drug Screen. Data for the mec2-1 strain (AID 157). Conditions: S. cerevisiae mec2-1 strain, at 50.0 µM, hits give high values. In a few lines:
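Strain: mec2-1 (DNA repair/cell cycle alteration). Compound exposure, then growth measured; inhibition expressed relative to vehicle.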

The nature of assay [3]: NCI Yeast Anticancer Drug Screen. Data for the sgs1 mgt1 strain (AID 161).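 Note: 0% = growth of cultures given vehicle only.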 Particulars: S. cerevisiae sgs1 mgt1 strain, at 50.0 µM, hits give high values. In a few lines: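 Genetically altered yeast, compound exposure, growth inhibition relative to vehicle.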
Assay [4] can be described thus: NCI Yeast Anticancer Drug Screen. Data for the cln2 rad14 strain (AID 165).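 Note: 0% = growth equal to vehicle treated cultures.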 Particulars: S. cerevisiae cln2 rad14 strain, at 50.0 µM, hits give high values. In a few lines:
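Compounds are applied to the cln2 rad14 yeast strain, and growth is then compared with that of vehicle-treated cultures to give inhibition.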

Assay [5] in a line: NCI Yeast Anticancer Drug Screen. Data for the bub3 strain (AID 167). Particulars: S. cerevisiae bub3 mutant strain, at 50.0 µM, hits give high values. In a few lines:
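Readout: yeast growth inhibition, expressed relative to vehicle-only wells. The test organism is a mutant strain from a panel with lesions in DNA repair or checkpoint genes.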

The nature of assay [6]: NCI Yeast Anticancer Drug Screen. Data for the mlh1 rad18 strain (AID 175). Particulars: S. cerevisiae mlh1 rad18 strain growth inhibition; at 50.0 µM; hits give high values. The procedure, abridged: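 Read-out is yeast growth inhibition, calculated against vehicle-only controls. The compound was applied to a strain engineered with DNA damage repair alterations.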

Compounds without any hit were thinned out: in the full panel of roughly 79,000, 15% have a hit. Values without a mark were called inactive. Calls of active or inactive are those of the source. Cut-off read from the data, not from the text of the source: active = growth inhibition above about 70%; inactive = the rest.

As to `C=C(C(C)C)C1CC1`, the growth inhibition in assay [1] is 0.25%; in assay [2] it was -18.2%; in assay [3] it was -4.25%; in assay [4], 3.5%; in assay [5], -2.6%; in assay [6], -11.8%.
Turning to `Cc1cccc(C)c1Nc1ncnc2c1cnn2C`, the growth inhibition was -11.6% in assay [1]; -12.5% in assay [2]; -1.2% in assay [3]; -6.55% in assay [4]; 9.95% in assay [5]; -13.9% in assay [6].
In the case of `Nc1ccc(N)c2cc(S(=O)(=O)O)ccc12`, the growth inhibition in assay [1] was 3.85%; in assay [2], -4.8%; in assay [3] it was -5.1%; in assay [4] it was 6.4%; in assay [5], -16.2%; in assay [6] it was 7.9%.
Turning to `Fc1c(F)c(F)c(CCc2c(F)c(F)c(F)c(F)c2F)c(F)c1F`, the growth inhibition in assay [1] was 11.2%; in assay [2] it was -8.2%; in assay [3] it was 15.9%; in assay [4] it was -39.1%; in assay [5], -41.4%; in assay [6] it was 19.2%.
In the case of `CC12CCC3c4ccc(OC(=O)C56C=CC(=O)C5C5C=CC6CC5)cc4CCC3C1CCC2=O` (stereo unspecified), the growth inhibition was 11.6% in assay [1]; -16.8% in assay [2]; -2.2% in assay [3]; 16.1% in assay [4]; -4.05% in assay [5]; 0.05% in assay [6].
On to `O=C(O)c1ccc(NC(NC(=O)C(C(F)(F)F)C(F)(F)F)(C(F)(F)F)C(F)(F)F)cc1`, for which the growth inhibition in assay [1] was 20.2%; in assay [2] it was 14.4%; in assay [3] it was 8.9%; in assay [4], 1.2%; in assay [5], 11.2%; in assay [6] it was 14.4%.
Take `CC(=O)NCCOC(=O)c1ccccc1`: the growth inhibition in assay [1] is 34.5%; in assay [2], 4.75%; in assay [3], 16.4%; in assay [4], -17.9%; in assay [5], 4.05%; in assay [6], 5.9%.
For the compound `c1ccc(P(=Nc2cccc(N=P(c3ccccc3)(c3ccccc3)c3ccccc3)c2)(c2ccccc2)c2ccccc2)cc1`, the growth inhibition was 0.95% in assay [1]; 6.9% in assay [2]; 28.2% in assay [3]; -2.6% in assay [4]; 0.05% in assay [5]; 6.6% in assay [6].
Take `NC(=O)c1ccccc1OC(=O)Nc1ccccc1`: the growth inhibition is 16.6% in assay [1]; 7.5% in assay [2]; 5.1% in assay [3]; 17.2% in assay [4]; 22.1% in assay [5]; 10.8% in assay [6].
As to `CC(NC(=O)C(NC(=O)c1ccc[n+](Cc2ccccc2)c1)C(C)C)C(N)=O` (stereo unspecified), the growth inhibition is 0.45% in assay [1]; 8.05% in assay [2]; -2.6% in assay [3]; -6.2% in assay [4]; -1.95% in assay [5]; 23.4% in assay [6].
On to `COC(=O)c1c(C(=O)Nc2ccccc2)c(-c2ccccc2)n(NC(N)=O)c1C`, for which the growth inhibition in assay [1] was 8.35%; in assay [2] it was 3.25%; in assay [3], 4.2%; in assay [4] it was -17.4%; in assay [5], -1.75%; in assay [6], 17%.
`CC1(C)C(O)C(C)(C)C1O` (stereo unspecified): the growth inhibition in assay [1] was 17.1%; in assay [2], -17.6%; in assay [3] it was 7.8%; in assay [4], 6.95%; in assay [5] it was 11.2%; in assay [6] it was 10.2%.
As for `CC(O)CNc1ncnc2c1cnn2C` (stereo unspecified), the growth inhibition is -4.1% in assay [1]; -24.9% in assay [2]; -10.2% in assay [3]; 8.8% in assay [4]; -4.3% in assay [5]; 12.8% in assay [6].
In the case of `CCCCN(C(C)=O)c1ccccc1`, the growth inhibition in assay [1] is -8.8%; in assay [2] it was 9.45%; in assay [3], 4.2%; in assay [4] it was -6.15%; in assay [5] it was -9.4%; in assay [6], 1.1%.
`Nc1nc(NCCCc2ccccc2)c(N)c(=O)[nH]1`: the growth inhibition in assay [1] was 5.1%; in assay [2], 16.9%; in assay [3], 6.55%; in assay [4], -3.1%; in assay [5] it was 31.6%; in assay [6], 7.6%.
`CC1=CC(=O)C2C(C)(C)CCCC2(C)C1(O)CCc1ccoc1` (stereo unspecified): the growth inhibition in assay [1] was 96.2% (active); in assay [2], 88% (active); in assay [3], 93.4% (active); in assay [4] it was 92.2% (active); in assay [5], 89.7% (active); in assay [6], 96.8% (active).
Regarding `Cc1ccc(C)c(NC(=O)Oc2ccc(C(=O)OCc3ccccc3)cc2)c1`, the growth inhibition in assay [1] was 66.8%; in assay [2] it was 90.8% (active); in assay [3], 74.9% (active); in assay [4], 40.5%; in assay [5] it was 96.5% (active); in assay [6], 89.5% (active).
`CCC(=O)OCC1OC(Oc2ccc(N=Nc3ccccc3)cc2)C(OC(=O)CC)C(OC(=O)CC)C1OC(=O)CC` (stereo unspecified): the growth inhibition in assay [1] was 18.9%; in assay [2], 3.4%; in assay [3] it was 34%; in assay [4], 1.35%; in assay [5], 12.9%; in assay [6], 28.2%.
Turning to `C=CCCCCC1CCC2CCC(CCCCC=C)N12` (stereo unspecified), the growth inhibition in assay [1] is 40.8%; in assay [2], 28.4%; in assay [3], 38.6%; in assay [4], 42.5%; in assay [5], 49.4%; in assay [6] it was 35.9%.
As for `CCOC(=O)C(=O)C1C(=O)Nc2ccccc21` (stereo unspecified), the growth inhibition is -12.4% in assay [1]; -4.9% in assay [2]; -6.35% in assay [3]; -2.5% in assay [4]; -18.4% in assay [5]; -12.6% in assay [6].
Turning to `NCCCCCOCCCCCN`, the growth inhibition in assay [1] is 3.4%; in assay [2] it was -0.25%; in assay [3], -7%; in assay [4], -8.1%; in assay [5], 3.8%; in assay [6], -1.65%.

(Values after PubChem BioAssay (NCI).)
